The source of these data is PubChem BioAssay (EPA / NIEHS).

Inconclusive results are not listed. Active and inactive are the calls of the source. The calls were made as follows, unless noted: active = hit-call score of the fitted dose curve at least 0.9, where 1 is the maximum; inactive = score below 0.9.

The nature of assay [1]: ATG_PBREM_CIS: Attagene CIS-FACTORIAL HepG2 Assay for human Phenobarbital-responsive Enhancer Module (PBREM) (AID 2282955). The settings on record: HepG2 PBREM cis-reporter, Attagene multiplexed transcription; actives raise or lower the signal. The gist of the method: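 HepG2 cells transiently transfected with multiple cis-regulated reporter units measure endogenous transcription factor activity; 24 h compound exposure. Reporter mRNA quantified by RT-PCR, fluorescent labelling, HpaI digestion and capillary electrophoresis; bidirectional fit versus DMSO.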

Assay [2] has as its target Paired box protein Pax-6 (Homo sapiens) (UniProt P26367). Description: ATG_Pax6_CIS: Attagene CIS-FACTORIAL HepG2 Assay for human Paired Box 6 (PAX6) (AID 2282956). As to conditions: HepG2 CIS-FACTORIAL PAX6 reporter transcription, RNA readout; actives raise or lower the signal. The gist of the method: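 Read-out is reporter transcript level, measured by RT-PCR with fluorescent primer extension and capillary electrophoresis after 24 h dosing of transfected HepG2 cells. Activity in either direction fitted relative to DMSO control.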

A short description of assay [3]: ATG_PXRE_CIS: Attagene CIS-FACTORIAL HepG2 Assay for human Pregnane X Receptor Element (PXRE) (AID 2282957). As to conditions: HepG2 Attagene CIS-FACTORIAL PXRE reporter, mRNA; actives raise or lower the signal. Put shortly: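 Bidirectional activity, baselined to DMSO, derived from reporter mRNA fluorescence (RT-PCR plus capillary electrophoresis) in HepG2 cells bearing cis-promoter reporter units, 24 h exposure.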

Assay [4] is described as follows: ATG_Sox_CIS: Attagene CIS-FACTORIAL HepG2 Assay for human SRY-box transcription factor (SOX) (AID 2282960). As to conditions: HepG2 Attagene cis-factorial SOX reporter, mRNA; actives raise or lower the signal. The gist of the method: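 HepG2 cells transiently transfected with multiple cis-regulated reporter units, then dosed for 24 h. Reporter mRNA quantified by RT-PCR, fluorescent labelling, HpaI digestion and capillary electrophoresis; bidirectional fit versus DMSO.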

In assay [5] the target is Transcription factor Sp1 (Homo sapiens) (UniProt P08047). Description: ATG_Sp1_CIS: Attagene CIS-FACTORIAL HepG2 Assay for human Specificity Protein 1 (Sp1) (AID 2282961). The settings on record: HepG2 Sp1 cis-reporter transcription, actives raise or lower the signal. The gist of the method: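 HepG2 cells transiently transfected with multiplexed cis-regulated reporter constructs, chemical exposure 24 h. Reporter mRNA quantified by RT-PCR with capillary electrophoresis; bidirectional fit relative to DMSO.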
Transcription factor Sp1 (Homo sapiens), sequence (P08047 whole entry, looked up): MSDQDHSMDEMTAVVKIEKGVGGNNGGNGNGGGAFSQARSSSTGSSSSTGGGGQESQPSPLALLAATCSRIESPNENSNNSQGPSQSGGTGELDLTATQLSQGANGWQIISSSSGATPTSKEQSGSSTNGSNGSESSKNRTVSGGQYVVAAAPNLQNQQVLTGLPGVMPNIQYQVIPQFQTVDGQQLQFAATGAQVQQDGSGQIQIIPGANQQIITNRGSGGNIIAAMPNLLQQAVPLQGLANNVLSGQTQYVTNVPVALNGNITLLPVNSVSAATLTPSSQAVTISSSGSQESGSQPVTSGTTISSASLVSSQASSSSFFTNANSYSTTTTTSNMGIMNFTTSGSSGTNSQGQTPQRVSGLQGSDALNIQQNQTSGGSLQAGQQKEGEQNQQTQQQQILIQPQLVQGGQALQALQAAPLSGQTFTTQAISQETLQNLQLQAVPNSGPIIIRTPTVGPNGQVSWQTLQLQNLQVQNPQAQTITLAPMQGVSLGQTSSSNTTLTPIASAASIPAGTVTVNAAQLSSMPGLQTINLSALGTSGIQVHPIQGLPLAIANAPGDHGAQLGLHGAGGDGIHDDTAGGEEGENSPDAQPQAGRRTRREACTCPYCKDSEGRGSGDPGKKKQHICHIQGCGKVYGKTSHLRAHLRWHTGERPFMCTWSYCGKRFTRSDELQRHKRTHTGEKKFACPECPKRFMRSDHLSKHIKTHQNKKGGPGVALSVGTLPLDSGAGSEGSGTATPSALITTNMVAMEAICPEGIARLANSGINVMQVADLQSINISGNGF

Assay [6] is described as follows: ATG_SREBP_CIS: Attagene CIS-FACTORIAL HepG2 Assay for human Sterol Regulatory Element Binding (SREBP) (AID 2282962). As to conditions: HepG2 Attagene cis-factorial SREBP reporter, mRNA; actives raise or lower the signal. Put shortly:
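Endogenous SREBP activity read as cis-element-driven reporter transcript in transiently transfected HepG2, 24 h post-dosing; quantified via RT-PCR plus capillary electrophoresis of fluorescent fragments. Gain or loss of signal fitted relative to DMSO baseline.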

A short description of assay [7]: ATG_TA_CIS: Attagene CIS-FACTORIAL HepG2 Assay for human TA Basal Promoter (AID 2282964). As to conditions: HepG2 Attagene CIS-factorial TA basal promoter reporter; actives raise or lower the signal. The gist of the method: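 HepG2 cells transiently transfected with multiple reporter units under cis promoter elements, reporting endogenous transcription factor activity; this endpoint tracks the TA basal promoter as background control. Reporter mRNA after 24 h dosing measured by RT-PCR/capillary electrophoresis; bidirectional fits versus DMSO.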

Assay [8] in a line: ATG_TCF_b_cat_CIS: Attagene CIS-FACTORIAL HepG2 Assay for human T-Cell-Factor with beta-catenin (TCF/b-cat) (AID 2282965). As to conditions: HepG2 TCF/beta-catenin cis-reporter transcription, actives raise or lower the signal. Put shortly: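 Endogenous TCF/LEF activity read as reporter transcript level via RT-PCR and capillary electrophoresis fluorescence in transfected HepG2, 24 h exposure; gain or loss of signal fitted against DMSO controls.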

Assay [9] is described as follows: ATG_TAL_CIS: Attagene CIS-FACTORIAL HepG2 Assay for human TAL Basal Promoter (AID 2282966).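 Also: background control endpoint measuring basal TAL promoter reporter mRNA not a specific factor.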 The settings on record: HepG2 Attagene cis-factorial TAL promoter reporter; actives raise or lower the signal. The gist of the method: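 Human hepatoma HepG2 cells, transfected with promoter-regulated reporter units, were treated 24 h. Reporter transcript levels, measured through RT-PCR and capillary electrophoresis, were fitted for gain or loss relative to DMSO.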

Assay [10] can be described thus: ATG_VDRE_CIS: Attagene CIS-FACTORIAL HepG2 Assay for human Vitamin D Receptor Element (VDRE) (AID 2282968). The settings on record: HepG2 VDRE cis-reporter transcription, actives raise or lower the signal. The gist of the method:
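Measures endogenous factor activity through cis-element-driven reporter transcripts in transiently transfected HepG2. Cells are treated 24 h; reporter mRNA is quantified by RT-PCR and capillary electrophoresis; fitting is bidirectional.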

The target of assay [11] is Nuclear receptor subfamily 1 group I member 3 (Homo sapiens) (UniProt Q14994). Description: ATG_CAR_TRANS: Attagene TRANS-FACTORIAL HepG2 Assay for human Constitutive Androstane Receptor (CAR) (AID 2282969; active = hit-call score of the fitted dose curve at least 0.9, where 1 is the maximum;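 also: activators raise reporter mRNA above DMSO so AC50 marks induction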). As to conditions: HepG2 Attagene TRANS-FACTORIAL CAR reporter. The gist of the method: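 Signal is reporter mRNA induction relative to DMSO, measured 24 h after dosing by RT-PCR with fluorescent primer extension and capillary electrophoresis. Human HepG2 liver cells carried transiently transfected chimeric NR-Gal4/GAL4-UAS reporter constructs.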
Nuclear receptor subfamily 1 group I member 3 (Homo sapiens), sequence (Q14994 whole entry, looked up, the tested form may be a part): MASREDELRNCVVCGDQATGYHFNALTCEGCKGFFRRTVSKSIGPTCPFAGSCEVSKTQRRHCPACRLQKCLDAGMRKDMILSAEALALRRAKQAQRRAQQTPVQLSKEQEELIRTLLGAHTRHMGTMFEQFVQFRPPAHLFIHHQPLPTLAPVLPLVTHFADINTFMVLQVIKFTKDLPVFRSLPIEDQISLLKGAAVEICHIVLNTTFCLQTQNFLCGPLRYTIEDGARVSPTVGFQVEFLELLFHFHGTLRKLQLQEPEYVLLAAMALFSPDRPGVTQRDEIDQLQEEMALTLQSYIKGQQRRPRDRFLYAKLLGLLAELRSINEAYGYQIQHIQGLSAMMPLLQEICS

Assay [12] addresses Estrogen receptor (Homo sapiens) (UniProt P03372). Description: ATG_ERa_TRANS: Attagene TRANS-FACTORIAL HepG2 Assay for human Estrogen Receptor alpha (ERa) (AID 2282970; active = hit-call score of the fitted dose curve at least 0.9, where 1 is the maximum). As to conditions: HepG2 Attagene TRANS ERa GAL4 reporter, mRNA. The gist of the method:
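Signal derives from fluorescence of labelled reporter PCR fragments separated by capillary electrophoresis. HepG2 cells transiently carrying multiple GAL4-UAS reporter units were treated 24 hours, and induction above DMSO baseline was fitted as activity.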

Assay [13] concerns the target X-box-binding protein 1 (Homo sapiens) (UniProt P17861). Description: ATG_Xbp1_CIS: Attagene CIS-FACTORIAL HepG2 Assay for human X-box Binding Protein 1 (XBP1) (AID 2282972). As to conditions: HepG2 XBP1 cis-element reporter, Attagene multiplex; actives raise or lower the signal. Put shortly: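 Reporter transcripts were quantified by RT-PCR with fluorescent primer extension and capillary electrophoresis after 24 h chemical exposure. Cells: transiently transfected HepG2 carrying cis-regulated reporter constructs; data fitted bidirectionally relative to DMSO.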

The nature of assay [14]: ATG_M_19_TRANS: Attagene TRANS-FACTORIAL HepG2 Assay for M19 Transcription Factor (Internal Marker) (AID 2282974; active = hit-call score of the fitted dose curve at least 0.9, where 1 is the maximum). The settings on record: HepG2 Attagene TRANS-FACTORIAL M19 internal marker reporter. Put shortly:
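HepG2 transiently transfected with GAL4-UAS multiplex reporter constructs, exposed 24 h; reporter RNA quantified by RT-PCR, 6-FAM labeling, HpaI digestion and capillary electrophoresis; internal background marker fitted upward versus DMSO.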

Assay [15] concerns the target Signal transducer and activator of transcription 3 (Homo sapiens) (UniProt P40763). Description: ATG_STAT3_CIS: Attagene CIS-FACTORIAL HepG2 Assay for human Signal Transducer and Activator of Transcription 3 (STAT3) (AID 2282963). The settings on record: HepG2, Attagene cis-factorial STAT3 reporter transcription; actives raise or lower the signal. The gist of the method:
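Cis-factorial format: endogenous transcription factors in HepG2 drive transfected reporter units. After 24 h treatment, reporter RNA was reverse-transcribed, amplified, FAM-labelled and HpaI-digested before CE analysis; activity scored in both directions against DMSO.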

The nature of assay [16]: ATG_TGFb_CIS: Attagene CIS-FACTORIAL HepG2 Assay for human Transforming Growth Factor (TGF) (AID 2282967). As to conditions: HepG2 Attagene CIS TGFb reporter, mRNA transcription; actives raise or lower the signal. Put shortly: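 HepG2 cells transiently transfected with cis-promoter-driven multiple reporter units measure endogenous TF activity; reporter mRNA quantified at 24 h by RT-PCR, FAM labeling, HpaI digestion and capillary electrophoresis. Bidirectional fit vs DMSO.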

Assay [17] in a line: ATG_GAL4_TRANS: Attagene TRANS-FACTORIAL HepG2 Assay for GAL4 (Internal Marker) (AID 2282976; active = hit-call score of the fitted dose curve at least 0.9, where 1 is the maximum). As to conditions: HepG2 Attagene TRANS GAL4 internal marker reporter. The gist of the method:
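Liver HepG2 line bearing multiplexed GAL4-UAS reporter constructs; 24 h chemical treatment. Transcripts were quantified as fluorescent fragments on capillary electrophoresis after RT-PCR and HpaI cut, with activity fitted upward from DMSO.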

The nature of assay [18]: ATG_RORE_CIS: Attagene CIS-FACTORIAL HepG2 Assay for human RAR-related Orphan Receptor Element (RORE) (AID 2282959). The settings on record: HepG2 Attagene cis-factorial RORE reporter, mRNA; actives raise or lower the signal. Put shortly: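 HepG2 cells carrying transiently transfected cis-regulated reporter units; RORE-driven reporter mRNA quantified 24 h post-dosing by RT-PCR, 6-FAM primer extension, HpaI digestion and capillary electrophoresis. Bidirectional fit versus DMSO.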

Assay [19] concerns the target Steroid hormone receptor ERR1 (Homo sapiens) (UniProt P11474). Description: ATG_ERRa_TRANS: Attagene TRANS-FACTORIAL HepG2 Assay for human Estrogen-Related Receptor alpha (ERRa) (AID 2282971; active = hit-call score of the fitted dose curve at least 0.9, where 1 is the maximum). As to conditions: HepG2 Attagene TRANS reporter, ERRa transactivation. Put shortly:
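Signal gain relative to DMSO for an ERRa-Gal4 chimeric receptor, read as reporter mRNA by RT-PCR/capillary electrophoresis. Human HepG2 liver cells, transient multiplex reporter transfection, 24 h chemical exposure.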

In general, AC50 refers to the concentration at which the activity in the assay is half-maximal.

Paired box protein Pax-6 (Homo sapiens), sequence (P26367 whole entry, looked up): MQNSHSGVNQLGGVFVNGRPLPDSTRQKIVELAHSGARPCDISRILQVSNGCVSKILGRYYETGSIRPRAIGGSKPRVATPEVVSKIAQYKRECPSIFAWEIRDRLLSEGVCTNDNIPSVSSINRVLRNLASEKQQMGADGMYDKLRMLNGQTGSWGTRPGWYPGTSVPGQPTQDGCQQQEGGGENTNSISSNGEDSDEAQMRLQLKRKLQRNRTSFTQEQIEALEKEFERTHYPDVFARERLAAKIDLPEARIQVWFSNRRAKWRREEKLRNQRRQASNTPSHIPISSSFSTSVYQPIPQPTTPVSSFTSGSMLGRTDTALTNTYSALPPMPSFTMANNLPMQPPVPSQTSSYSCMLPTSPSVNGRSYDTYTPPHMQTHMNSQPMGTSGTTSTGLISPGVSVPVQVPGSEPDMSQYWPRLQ
Estrogen receptor (Homo sapiens), sequence (P03372 whole entry, looked up, the tested form may be a part): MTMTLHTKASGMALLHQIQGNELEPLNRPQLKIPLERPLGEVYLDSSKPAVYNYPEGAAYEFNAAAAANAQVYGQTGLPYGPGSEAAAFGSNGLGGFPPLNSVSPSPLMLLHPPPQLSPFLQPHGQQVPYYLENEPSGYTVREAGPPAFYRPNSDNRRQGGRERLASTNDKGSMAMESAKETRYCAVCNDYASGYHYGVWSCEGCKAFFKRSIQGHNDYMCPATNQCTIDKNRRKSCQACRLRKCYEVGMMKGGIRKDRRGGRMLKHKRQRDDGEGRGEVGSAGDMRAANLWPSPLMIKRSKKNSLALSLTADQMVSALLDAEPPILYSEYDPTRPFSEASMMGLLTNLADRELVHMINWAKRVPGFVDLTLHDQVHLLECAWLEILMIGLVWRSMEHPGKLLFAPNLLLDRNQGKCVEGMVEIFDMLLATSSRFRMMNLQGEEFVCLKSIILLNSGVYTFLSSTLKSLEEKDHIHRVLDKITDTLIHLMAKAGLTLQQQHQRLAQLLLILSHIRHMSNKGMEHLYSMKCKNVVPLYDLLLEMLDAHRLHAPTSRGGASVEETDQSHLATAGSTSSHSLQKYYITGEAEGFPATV
X-box-binding protein 1 (Homo sapiens), sequence (P17861 whole entry, looked up): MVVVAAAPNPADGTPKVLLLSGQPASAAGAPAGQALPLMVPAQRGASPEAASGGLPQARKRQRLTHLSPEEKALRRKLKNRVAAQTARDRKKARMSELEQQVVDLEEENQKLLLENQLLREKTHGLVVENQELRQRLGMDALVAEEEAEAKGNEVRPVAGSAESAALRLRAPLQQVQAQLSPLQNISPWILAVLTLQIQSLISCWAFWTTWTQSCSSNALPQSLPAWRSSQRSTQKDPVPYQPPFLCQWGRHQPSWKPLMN
Signal transducer and activator of transcription 3 (Homo sapiens), sequence (P40763 whole entry, looked up): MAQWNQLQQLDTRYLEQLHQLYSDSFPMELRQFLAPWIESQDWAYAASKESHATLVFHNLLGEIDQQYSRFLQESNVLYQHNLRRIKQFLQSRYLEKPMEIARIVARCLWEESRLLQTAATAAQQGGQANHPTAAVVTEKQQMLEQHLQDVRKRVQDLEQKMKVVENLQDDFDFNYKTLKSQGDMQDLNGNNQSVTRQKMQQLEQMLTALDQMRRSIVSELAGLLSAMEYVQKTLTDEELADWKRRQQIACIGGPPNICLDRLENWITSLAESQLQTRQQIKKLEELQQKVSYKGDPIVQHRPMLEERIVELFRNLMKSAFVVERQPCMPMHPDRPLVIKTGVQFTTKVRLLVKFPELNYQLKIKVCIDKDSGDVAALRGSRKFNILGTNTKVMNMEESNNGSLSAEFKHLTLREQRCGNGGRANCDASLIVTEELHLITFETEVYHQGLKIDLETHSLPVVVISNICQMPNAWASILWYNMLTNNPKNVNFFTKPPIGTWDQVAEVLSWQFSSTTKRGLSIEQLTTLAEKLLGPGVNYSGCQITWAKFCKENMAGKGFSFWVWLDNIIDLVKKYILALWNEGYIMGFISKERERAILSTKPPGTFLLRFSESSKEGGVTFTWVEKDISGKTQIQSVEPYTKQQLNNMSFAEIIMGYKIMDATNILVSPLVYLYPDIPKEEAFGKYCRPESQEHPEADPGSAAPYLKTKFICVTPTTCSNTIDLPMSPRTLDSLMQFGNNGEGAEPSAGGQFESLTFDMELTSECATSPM
Steroid hormone receptor ERR1 (Homo sapiens), sequence (P11474 whole entry, looked up, the tested form may be a part): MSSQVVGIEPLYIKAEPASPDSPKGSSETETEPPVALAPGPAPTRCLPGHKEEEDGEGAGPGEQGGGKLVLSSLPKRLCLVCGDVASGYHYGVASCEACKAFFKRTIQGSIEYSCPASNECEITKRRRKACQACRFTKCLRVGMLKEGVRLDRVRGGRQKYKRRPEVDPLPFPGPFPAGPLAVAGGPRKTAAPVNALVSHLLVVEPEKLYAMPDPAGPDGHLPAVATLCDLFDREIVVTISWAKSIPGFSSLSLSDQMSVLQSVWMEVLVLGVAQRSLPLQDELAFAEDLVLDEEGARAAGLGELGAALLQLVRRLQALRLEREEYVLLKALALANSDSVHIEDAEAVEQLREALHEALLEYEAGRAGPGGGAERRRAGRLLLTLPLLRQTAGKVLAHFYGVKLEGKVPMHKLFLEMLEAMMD

Consider `COC(Cc1ccccc1)OC`, for which the result in [1], in assay [2], in [3], in assay [4], in assay [5] and in [6] was inactive. In addition, the result in assay [7], in assay [8], in assay [9], in [10], in assay [11] and in assay [12] was inactive. Also, the molecule was called inactive in [13] and in assay [14].

Consider `O=c1c(O)c(-c2ccc(O)cc2O)oc2cc(O)cc(O)c12`, for which the outcome in assay [1], in assay [2], in [4], in assay [5], in assay [6] and in assay [15] was inactive. In addition, the call in assay [7], in [8], in [9], in assay [16], in assay [10] and in assay [11] was inactive. The molecule was called inactive in [13]. The AC50 in assay [3] was 26.5 µM (active); in assay [12], 59.4 µM (active).

For the molecule `CCCCNC(=S)NCCCC`, the result in assay [1], in [2], in assay [4], in assay [5], in assay [6] and in assay [15] was inactive. Further, the outcome in [7], in [8], in [9], in assay [10], in [12] and in [13] was inactive. The call in assay [17] was inactive. The AC50 in assay [3] was 38 µM (active).

Regarding `C=C(C)[C@@H]1CC=C(C)CC1`, the result in [1], in [2], in assay [3], in assay [4], in [5] and in [6] was inactive. The outcome in [15], in assay [7], in assay [8], in assay [9], in [16] and in assay [14] was inactive.

For the molecule `C=C(C)C(=O)OCCCCCCCCCCCC`, the outcome in assay [1], in [2], in assay [18], in [4], in assay [6] and in [15] was inactive. The molecule was classed as inactive in assay [7], in assay [8], in assay [9], in assay [16], in assay [10] and in assay [11]. Also, the molecule was classed as inactive in [19], in [13] and in assay [14]. Further, the AC50 in assay [3] was 30.9 µM (active); in [12], 56.7 µM (active).
